Results filed as inconclusive are left out. A number with no mark means an inactive call. Calls of active or inactive are those of the source. Calls come from the whole dose curve; as a rule, active = well fitted inhibition curve with a large enough effect; inconclusive = small, poorly fitted or top-dose-only effect; inactive = flat fitted curve, though single readings scatter.

In this test the target is Polyunsaturated fatty acid lipoxygenase ALOX12 (Homo sapiens) (UniProt P18054). In words: Confirmation qHTS Assay for Inhibitors of 12-hLO (12-human lipoxygenase). Particulars: purified 12-hLO, xylenol orange absorbance; activity change, negative = inhibition: stronger effect = lower value. The gist of the method: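 Purified human 12hLO (150 nM) was preincubated 15 min with compound in 25 mM Hepes pH 7.0, 0.01% Triton X-100. Reaction: 40 uM arachidonic acid, 30 min RT. Hydroperoxide detected by Fe-xylenol orange, 573/405 nm absorbance ratio.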
Polyunsaturated fatty acid lipoxygenase ALOX12 (Homo sapiens), sequence (P18054 whole entry, looked up): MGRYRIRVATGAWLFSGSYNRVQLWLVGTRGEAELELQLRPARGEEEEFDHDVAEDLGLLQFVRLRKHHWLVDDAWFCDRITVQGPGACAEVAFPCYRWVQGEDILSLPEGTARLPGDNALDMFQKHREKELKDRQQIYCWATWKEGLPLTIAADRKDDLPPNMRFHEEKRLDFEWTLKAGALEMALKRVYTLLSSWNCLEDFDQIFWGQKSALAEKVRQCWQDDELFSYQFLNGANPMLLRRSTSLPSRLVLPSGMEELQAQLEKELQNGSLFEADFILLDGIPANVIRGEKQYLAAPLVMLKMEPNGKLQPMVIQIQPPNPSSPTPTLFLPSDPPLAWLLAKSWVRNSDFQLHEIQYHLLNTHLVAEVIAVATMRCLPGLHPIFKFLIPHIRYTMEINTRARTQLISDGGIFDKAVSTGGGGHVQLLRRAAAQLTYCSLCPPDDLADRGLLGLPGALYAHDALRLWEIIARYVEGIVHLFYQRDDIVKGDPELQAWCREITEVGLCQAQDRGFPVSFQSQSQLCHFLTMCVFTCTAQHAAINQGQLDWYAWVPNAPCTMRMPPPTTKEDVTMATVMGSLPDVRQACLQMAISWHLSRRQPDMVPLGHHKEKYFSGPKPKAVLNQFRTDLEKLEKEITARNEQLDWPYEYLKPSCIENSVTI

As to `Oc1ccc(CNc2ccccc2)c2cccnc12`, the Potency is 11.2 µM (active). In the case of `CCOc1ccc(NS(=O)(=O)c2ccc3[nH]cc(C(=O)N(CC)CC)c(=O)c3c2)cc1`, the activity change, negative = inhibition was -15.5%.

As to `Nc1cc(-c2ccncc2)c[nH]c1=O`, the activity change, negative = inhibition was -18.7%.

For the molecule `O=C(C1=C(O)C(=O)N(Cc2ccco2)C1c1cccnc1)c1cc2ccccc2o1` (stereo unspecified), the activity change, negative = inhibition is -19%. For the molecule `CCCCn1c(NC(C)=O)c(C#N)c2nc3ccccc3nc21`, the activity change, negative = inhibition is -16%.

Regarding `O=C(OCC#CCSc1nnc(-c2cccc3ccccc23)o1)c1cnc[nH]1`, the activity change, negative = inhibition is -8.94%. Take `O=C(OCC#CCSc1nnc(-c2cccc3ccccc23)o1)c1ccc(Br)cc1`: the activity change, negative = inhibition is -6.83%.

Consider `NC(=O)c1cccc2c3c([nH]c12)CCCC3`, for which the activity change, negative = inhibition was -10.2%.

Turning to `O=C(OCC#CCSc1nnc(-c2cccc3ccccc23)s1)c1cccs1`, the activity change, negative = inhibition is -23.7%. On to `Cc1cc(/C=N/NC(=O)Cn2c3ccccc3c(=O)c3ccccc32)c(C)n1-c1ccccc1`, for which the activity change, negative = inhibition was -20.8%. For the molecule `CCC(=O)NC(c1ccc(C)s1)c1cc(Cl)c2cccnc2c1O` (stereo unspecified), the Potency is 39.8 µM (active). On to `O=C(c1ccncc1)N1CCC2(CCCN(Cc3nccs3)C2)CC1`, for which the activity change, negative = inhibition was -1.82%. On to `CC(=O)N1CCN(c2ccc(NCc3cccs3)cc2)CC1`, for which the Potency is 44.7 µM (active).

As to `O=C(OCC#CCSc1nnc(-c2cccc3ccccc23)o1)c1ccc2ccccc2c1`, the activity change, negative = inhibition is -5.58%.

As to `Cc1cc(Nc2nnnn2-c2ccccc2)n(-c2ccc(Cl)cc2)n1`, the activity change, negative = inhibition was -12.4%. As to `CC(=O)[C@@H]1[C@@H]2C(=O)N(Cc3ccccc3)C(=O)[C@@H]2C2c3ccccc3C=CN21` (stereo partly specified), the activity change, negative = inhibition was -19.1%.

Source of the values: PubChem BioAssay AID2162 (National Center for Advancing Translational Sciences (NCATS), 2009).
